The record followed here is PubChem BioAssay (NCATS).

Values without a mark were called inactive. Results filed as inconclusive are left out. The source made the active and inactive calls. Unless noted, calls come from the whole dose curve; as a rule, active = well fitted curve in the direction sought with a large enough effect; inconclusive = small, poorly fitted or top-dose-only effect, or another doubt; inactive = no such curve, though single readings can be large; an effect the other way counts as inactive or inconclusive. Bounds are passed on as bounds.

Experiment [1] has as its target Lysosomal acid glucosylceramidase (Homo sapiens) (UniProt P04062). The experiment can be described thus: Glucocerebrosidase-p2 (AID 348; in the data active = potency below about 10 µM; note: potency is the fitted concentration of half-maximal effect). The note with it: purified GBA, blue fluorogenic substrate, 40 min. The gist of the method: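 Normal human glucocerebrosidase (0.2 nM) with blue fluorogenic substrate (80 uM final) in citrate/phosphate pH 5.9 with 10mM sodium taurocholate, 0.01% tween-20; 40 min RT, NaOH/glycine stop; fluorescence Ex 365/Em 440; AC50 from a titration from 0.6 nM upwards.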

Experiment [2] is described as follows: AP1 Signaling Pathway (AID 357; active = well fitted curve in either direction with a large enough effect, not every such curve was filed as active;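 note: ME-180 reporter cells stimulated with EGF at its EC50 level; % is set by controls: 0 for no effect and ±100 for the full control effect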). The following applies: ME-180 AP-1-bla reporter, EGF-induced, beta-lactamase ratio, 5 h; at 7.69 µM (top of the series) unless noted. The essentials:
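Modulation of EGF-driven AP-1 transcription was assessed with a beta-lactamase reporter in ME-180 cells. Compound and EC50 EGF were co-incubated 5 hours at 37 °C before 2.5-hour CCF4 loading at room temperature and dual-emission reading.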

Experiment [3] in a line: NFAT Signaling Pathway (AID 444; active = well fitted curve in either direction with a large enough effect, not every such curve was filed as active;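 note: carbachol stimulus at about its EC50 of 1 µM final; % is set by controls: 0 for no effect and ±100 for the full control effect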). The note with it: Jurkat NFAT-bla M1, carbachol, beta-lactamase ratio, 5 h; at 7.69 µM (top of the series) unless noted. The essentials:
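Jurkat cells with NFAT-driven β-lactamase reporter and co-expressed M1 receptor, stimulated with carbachol (final 1 uM, ~EC50), compound titration, 5 h at 37 °C. CCF4 loaded 1 h at RT; 460/530 nm ratio gave %activity and AC50.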

Experiment [4] can be described thus: Stat Signaling Pathway (AID 446; active = well fitted curve in either direction with a large enough effect, not every such curve was filed as active;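 note: ME-180 cervical cancer cells given 40 pM IL-6 alongside compound; SIE-controlled beta-lactamase reporter measured as 460/530 nm FRET emission ratio; % is set by controls: 0 for no effect and ±100 for the full control effect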). The following applies: ME-180 (cervical carcinoma) SIE beta-lactamase reporter, IL-6 stimulated, 5 h; at 7.69 µM (top of the series) unless noted. The gist of the method:
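FRET read-out (405 nm excitation, 460/530 nm emission) of a beta-lactamase reporter under a STAT-inducible element in ME-180 cervical carcinoma cells. Cells with compound receive 40 pM IL-6 for 5 h. Values are normalised to AC90 stimulation and AC90 JAK-inhibitor controls.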

The target of experiment [5] is Glucocorticoid receptor (Homo sapiens) (UniProt P04150). As to the kind of experiment: GR-GFP Redistribution (AID 450;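 active = compounds whose dose series gives a full or clear partial fitted curve of increased nuclear translocation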; note: potency is the fitted concentration of half-maximal effect). The note with it: U2OS GR-GFP nuclear translocation, laser cytometry, 2 h.
Sequence of Glucocorticoid receptor (Homo sapiens) (P04150 whole entry, looked up): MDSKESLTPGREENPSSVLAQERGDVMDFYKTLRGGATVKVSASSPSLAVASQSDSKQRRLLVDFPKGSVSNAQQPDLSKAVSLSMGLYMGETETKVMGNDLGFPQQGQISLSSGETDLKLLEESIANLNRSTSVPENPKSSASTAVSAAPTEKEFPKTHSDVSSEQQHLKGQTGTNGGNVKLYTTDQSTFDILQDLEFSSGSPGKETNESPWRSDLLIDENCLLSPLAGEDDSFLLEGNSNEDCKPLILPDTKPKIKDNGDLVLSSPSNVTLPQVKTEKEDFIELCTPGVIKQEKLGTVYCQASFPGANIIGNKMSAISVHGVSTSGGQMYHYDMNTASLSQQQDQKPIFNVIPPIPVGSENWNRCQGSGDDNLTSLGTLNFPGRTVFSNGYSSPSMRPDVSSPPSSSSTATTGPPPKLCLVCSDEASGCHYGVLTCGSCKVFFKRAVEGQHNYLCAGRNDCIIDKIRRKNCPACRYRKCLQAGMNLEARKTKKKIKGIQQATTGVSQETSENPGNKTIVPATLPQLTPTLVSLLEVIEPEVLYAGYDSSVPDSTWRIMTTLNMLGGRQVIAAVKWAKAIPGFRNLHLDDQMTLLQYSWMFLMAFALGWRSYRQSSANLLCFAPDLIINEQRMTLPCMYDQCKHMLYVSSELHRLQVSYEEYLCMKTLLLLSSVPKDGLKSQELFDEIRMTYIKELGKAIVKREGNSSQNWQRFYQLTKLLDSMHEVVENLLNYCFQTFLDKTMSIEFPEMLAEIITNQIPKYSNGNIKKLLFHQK
The target is the same in experiment [6]. As to the kind of experiment: GR-EFC Redistribution (AID 451; calls by dose curve; note: potency is the fitted concentration of half-maximal effect). The following applies: CHO-K1 GR-EFC translocation, beta-gal luminescence, 2 h. The essentials:
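CHO-K1 cells expressing nuclear EA and GR-ED fragments of b-gal; compounds titrated up to 46 uM final, 2 h at 37 C. GR nuclear translocation read as complemented b-gal luminescence after 1 h RT detection.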

Experiment [7] has as its target Mitogen-activated protein kinase 10 (Mus musculus) (UniProt Q61831). The experiment can be described thus: JNK3 AlphaScreen Assay (AID 530; active = well fitted curve in either direction with a large enough effect, not every such curve was filed as active;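 note: kinase came from lysate of stimulated human HepG2 cells; signal reports phosphorylation of biotinylated GST-cJun 1-79 at Ser73 with 10 µM ATP; % is set by controls: 0 for no effect and ±100 for the full control effect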). The following applies: JNK3 lysate, c-Jun phosphorylation; series mostly up to 57.1 µM. The gist of the method:
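Activity was read by AlphaScreen after JNK3-containing HepG2 lysate (cytokine pre-activated) phosphorylated biotinylated GST-cJun with 10 uM ATP at room temperature. Phospho-Ser73 cJun antibody with Protein-A acceptor beads provided detection.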

The target of experiment [8] is 3',5'-cyclic-AMP phosphodiesterase 4B (Homo sapiens) (UniProt Q07343). As to the kind of experiment: qHTS Assay for Inhibitors of PDE-IV (AID 607; active = well fitted activation curve with a large enough effect in the main read-out, with a control signal flat, not every such curve was filed as active; note: % of control where 0% means no effect). The note with it: HEK293 ACTOne CNG channel cells, membrane potential fluorescence; series mostly up to 22.9 µM. The essentials: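 Cell-based read-out of cAMP via a modified cyclic nucleotide-gated channel and membrane potential dye (535/590 nm) in HEK293 cells expressing PDE4 endogenously. Compounds tested up to 22.9 uM final; 100 uM RO 20-1724 reference.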
Sequence of 3',5'-cyclic-AMP phosphodiesterase 4B (Homo sapiens) (Q07343 whole entry, looked up): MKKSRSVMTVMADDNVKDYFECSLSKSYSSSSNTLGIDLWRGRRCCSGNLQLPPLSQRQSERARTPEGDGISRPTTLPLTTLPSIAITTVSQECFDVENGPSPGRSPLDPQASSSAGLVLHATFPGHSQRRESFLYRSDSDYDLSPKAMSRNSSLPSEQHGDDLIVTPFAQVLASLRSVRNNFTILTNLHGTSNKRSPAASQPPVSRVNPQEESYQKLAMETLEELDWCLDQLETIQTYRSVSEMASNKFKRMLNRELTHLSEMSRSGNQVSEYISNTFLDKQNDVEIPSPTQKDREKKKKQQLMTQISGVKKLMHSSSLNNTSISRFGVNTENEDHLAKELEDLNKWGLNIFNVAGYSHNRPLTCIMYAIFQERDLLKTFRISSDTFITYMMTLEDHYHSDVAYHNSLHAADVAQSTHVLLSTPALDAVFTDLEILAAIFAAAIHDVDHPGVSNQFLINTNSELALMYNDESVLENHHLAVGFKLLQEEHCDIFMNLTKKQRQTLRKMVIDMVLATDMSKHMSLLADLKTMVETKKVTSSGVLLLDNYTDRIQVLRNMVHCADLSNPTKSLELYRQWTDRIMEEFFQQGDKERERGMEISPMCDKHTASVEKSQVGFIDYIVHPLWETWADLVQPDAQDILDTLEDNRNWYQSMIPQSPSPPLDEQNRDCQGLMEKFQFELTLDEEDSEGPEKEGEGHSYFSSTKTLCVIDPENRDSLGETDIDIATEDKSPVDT

Experiment [9] concerns the target Dual specificity protein kinase CLK4 (Homo sapiens) (UniProt Q9HAZ1). As to the kind of experiment: qHTS Assay for Inhibitors of CDC-like Kinase 4 (Kinase-Glo Assay) (AID 1770). Note: nearly all actives have a fitted effect of over 65% in size. Note: potency is the fitted concentration of half-maximal effect. The note with it: recombinant Clk4, Kinase-Glo ATP depletion luminescence; series mostly up to 66.7 µM. The essentials: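 Recombinant human Clk4 (25 nM) phosphorylated RS repeat peptide (100 uM) with 1 uM ATP in Tris pH 7.5/MgCl2/EGTA/DTT/Triton buffer for 4.5 h at room temperature. Residual ATP was quantified by Kinase-Glo luciferase luminescence.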
Background: Quantitative high-throughput screening tests each substance at several concentrations.

For experiment [10] the target is unchanged. The experiment can be described thus: qHTS Assay for Inhibitors of CDC-like Kinase 4 (ADP-Glo Assay) (AID 1771). Note: nearly all actives have a fitted effect of over 70% in size. Note: potency is the fitted concentration of half-maximal effect. The note with it: recombinant CLK4, ADP-Glo luminescence; series mostly up to 80 µM. The essentials: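 Compounds are pin-transferred onto substrate mix (100 uM RS peptide, 1 uM ATP), then 25 nM Clk4 is added. After 1 hr at room temperature, ADP-Glo reagent runs 45 min, detection reagent 30 min, then luminescence is read.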

The target is the same in experiment [11]. As to the kind of experiment: qHTS Assay for Inhibitors of CDC-like Kinase 4 (ADP-FP Assay) (AID 1795). Note: nearly all actives have a fitted effect of over 60% in size. Note: potency is the fitted concentration of half-maximal effect. The note with it: Transcreener ADP fluorescence polarization; series mostly up to 50 µM. The gist of the method:
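Recombinant human Clk4 (6.25 nM) phosphorylated RS repeat peptide (100 uM) with 1 uM ATP in Tris pH 7.5/MgCl2/EGTA/DTT/Triton buffer for one hour. ADP was quantified by Transcreener competitive fluorescence polarization against an ADP calibration curve.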

In experiment [12] the target is Ubiquitin carboxyl-terminal hydrolase 1 (Homo sapiens) (UniProt O94782). As to the kind of experiment: Inhibitors of USP1/UAF1: Pilot qHTS (AID 504865). Note: nearly all actives have a fitted effect of over 35% in size. Note: potency is the fitted concentration of half-maximal effect. The following applies: purified USP1/UAF1, Ub-rhodamine cleavage fluorescence; series mostly up to 54.9 µM. The essentials: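 USP1/UAF1 complex (1nM) preincubated with compound 15 min at room temperature, then Ub-Rho substrate (150nM final) added. Fluorescence read kinetically at 480/540 nm, 6 reads every 60 seconds. Buffer: 50mM HEPES pH 7.8, 0.5mM EDTA, 0.1 mg/ml BSA, 1mM TCEP, 0.01% Tween-20.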
Sequence of Ubiquitin carboxyl-terminal hydrolase 1 (Homo sapiens) (O94782 whole entry, looked up): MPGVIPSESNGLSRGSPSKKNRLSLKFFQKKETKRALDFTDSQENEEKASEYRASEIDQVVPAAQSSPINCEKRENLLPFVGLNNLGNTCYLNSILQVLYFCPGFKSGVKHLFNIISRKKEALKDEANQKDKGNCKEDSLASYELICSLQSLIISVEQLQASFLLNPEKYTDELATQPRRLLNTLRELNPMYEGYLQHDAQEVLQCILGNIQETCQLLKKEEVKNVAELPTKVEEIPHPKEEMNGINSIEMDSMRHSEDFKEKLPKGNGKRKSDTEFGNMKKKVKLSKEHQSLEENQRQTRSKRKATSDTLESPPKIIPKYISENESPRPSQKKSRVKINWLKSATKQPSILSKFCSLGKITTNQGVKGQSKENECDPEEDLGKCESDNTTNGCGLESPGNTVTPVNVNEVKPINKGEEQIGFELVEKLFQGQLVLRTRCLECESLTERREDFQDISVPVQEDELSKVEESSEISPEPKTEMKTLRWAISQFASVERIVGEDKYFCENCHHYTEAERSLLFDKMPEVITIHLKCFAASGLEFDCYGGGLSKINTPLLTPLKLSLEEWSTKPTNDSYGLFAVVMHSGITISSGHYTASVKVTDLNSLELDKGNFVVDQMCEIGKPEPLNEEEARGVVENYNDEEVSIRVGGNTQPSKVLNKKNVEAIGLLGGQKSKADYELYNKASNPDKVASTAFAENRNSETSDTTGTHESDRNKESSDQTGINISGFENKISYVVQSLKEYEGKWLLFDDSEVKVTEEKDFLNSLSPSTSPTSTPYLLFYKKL

Experiment [13] can be described thus: Primary qHTS for small molecule stabilizers of the endoplasmic reticulum resident proteome: Secreted ER Calcium Modulated Protein (SERCaMP) assay (AID 1508630). Note: % is set by controls: 0 for no effect and ±100 for the full control effect. The note with it: SH-SY5Y GLuc-SERCaMP (Gaussia luciferase released on ER calcium loss) secretion, thapsigargin, luminescence; series mostly up to 38.4 µM. The essentials: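 The SH-SY5Y reporter protocol was run at 3 concentrations up to 38.3 uM (primary) or 11 concentrations (follow-up): 16 h compound, 100 nM thapsigargin for 4 h, then extracellular luciferase luminescence.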

Experiment [14] deals with Cytochrome P450 3A4 (Homo sapiens) (UniProt P08684). As to the kind of experiment: qHTS Assay for Activators of Cytochrome P450 3A4 (AID 885). Note: nearly all actives have a fitted effect of over 65% in size. The following applies: recombinant CYP3A4, Luciferin-PPXE luminescence, 60 min; series mostly up to 57.1 µM. The gist of the method:
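Luminescent readout of luciferin formed from 25 uM Luciferin-PPXE (KM level) by 20 nM CYP3A4 in 200 mM KPO4, with 60 min NADPH-driven reaction at room temperature after 10 min compound exposure. Ketoconazole (57 uM) defined 100% inhibition.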

Sequence of Lysosomal acid glucosylceramidase (Homo sapiens) (P04062 whole entry, looked up): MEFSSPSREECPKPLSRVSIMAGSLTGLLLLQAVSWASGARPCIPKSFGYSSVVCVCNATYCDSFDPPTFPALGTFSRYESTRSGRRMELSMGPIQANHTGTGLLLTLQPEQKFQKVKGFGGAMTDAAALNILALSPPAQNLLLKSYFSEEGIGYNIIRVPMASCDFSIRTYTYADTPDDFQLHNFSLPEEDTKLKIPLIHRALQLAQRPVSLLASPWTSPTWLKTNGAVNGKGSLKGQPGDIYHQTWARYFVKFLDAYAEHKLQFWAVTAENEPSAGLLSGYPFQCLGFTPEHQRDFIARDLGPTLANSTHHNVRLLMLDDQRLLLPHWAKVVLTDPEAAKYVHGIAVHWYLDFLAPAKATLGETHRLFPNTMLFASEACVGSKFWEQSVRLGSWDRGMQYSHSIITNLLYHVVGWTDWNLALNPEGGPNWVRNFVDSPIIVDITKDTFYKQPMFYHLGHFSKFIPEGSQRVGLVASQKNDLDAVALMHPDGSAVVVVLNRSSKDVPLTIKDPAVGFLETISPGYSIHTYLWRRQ
Sequence of Dual specificity protein kinase CLK4 (Homo sapiens) (Q9HAZ1 whole entry, looked up): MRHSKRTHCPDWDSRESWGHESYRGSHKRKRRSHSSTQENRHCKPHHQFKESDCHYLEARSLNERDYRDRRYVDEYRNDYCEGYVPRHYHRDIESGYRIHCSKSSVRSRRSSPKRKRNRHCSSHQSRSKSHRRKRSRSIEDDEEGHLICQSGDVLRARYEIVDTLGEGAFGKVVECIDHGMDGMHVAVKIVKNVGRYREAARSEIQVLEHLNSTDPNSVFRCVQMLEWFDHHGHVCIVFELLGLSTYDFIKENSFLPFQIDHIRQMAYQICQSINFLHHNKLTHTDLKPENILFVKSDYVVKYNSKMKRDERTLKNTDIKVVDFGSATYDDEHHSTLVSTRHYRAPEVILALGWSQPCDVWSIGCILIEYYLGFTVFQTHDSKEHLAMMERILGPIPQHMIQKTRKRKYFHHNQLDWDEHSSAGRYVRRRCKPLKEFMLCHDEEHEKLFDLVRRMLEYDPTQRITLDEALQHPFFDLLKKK
Sequence of Cytochrome P450 3A4 (Homo sapiens) (P08684 whole entry, looked up): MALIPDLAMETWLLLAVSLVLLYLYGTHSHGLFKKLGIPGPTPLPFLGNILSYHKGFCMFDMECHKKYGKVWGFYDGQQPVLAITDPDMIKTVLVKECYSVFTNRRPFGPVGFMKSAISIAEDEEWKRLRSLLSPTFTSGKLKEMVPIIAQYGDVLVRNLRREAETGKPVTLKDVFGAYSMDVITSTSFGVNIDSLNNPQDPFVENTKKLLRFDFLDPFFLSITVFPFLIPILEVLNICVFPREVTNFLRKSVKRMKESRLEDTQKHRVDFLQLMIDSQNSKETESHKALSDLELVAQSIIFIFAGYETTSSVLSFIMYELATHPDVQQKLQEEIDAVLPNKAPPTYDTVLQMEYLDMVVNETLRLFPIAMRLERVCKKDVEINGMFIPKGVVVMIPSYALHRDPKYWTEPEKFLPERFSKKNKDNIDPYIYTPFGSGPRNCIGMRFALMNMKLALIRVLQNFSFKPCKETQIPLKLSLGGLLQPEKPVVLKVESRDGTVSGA

Consider `c1ccc(CNc2ncnc3ccc(-c4ccoc4)cc23)cc1`, for which the Potency in experiment [1] was over 11.4 µM; in [5] it was over 46 µM; in [6], over 46 µM; in [9] it was 14.1 µM (active); in experiment [10] it was 12.6 µM (active); in experiment [11], 12.6 µM (active). The activity change, negative = inhibition in experiment [2] is -25%; in experiment [3], 11.4%. Further, in experiment [4], the activity, negative = inhibition was -19.6%. Besides, the Potency entry in experiment [7], in experiment [8] and in experiment [12] was “inactive” in each case. Moreover, the outcome in experiment [13] was inactive.
For `O=c1c(-c2ccccc2)nc2cnc(Nc3ccccc3)nc2n1C[C@H]1CCCO1`, the Potency in experiment [1] is over 11.4 µM; in experiment [5], over 9.22 µM; in [6], over 46 µM. In addition, the activity change, negative = inhibition was 1.69% in [2] and -14.2% in [3]. The activity, negative = inhibition in experiment [4] is -4.27%. The Potency result in experiment [7], in experiment [8], in [14], in experiment [9], in experiment [10] and in experiment [11] was “inactive” throughout. In experiment [12], the Potency entry is “inactive”. Besides, the result in experiment [13] was inactive.
Regarding `Cc1cnc(CNc2cc(-c3ccc4c(c3)OCO4)ncn2)cn1`, the Potency in experiment [1] was over 11.4 µM; in [5], over 46 µM; in experiment [6], over 46 µM; in experiment [9], 3.98 µM (active); in experiment [10] it was 3.55 µM (active); in experiment [11], 12.6 µM (active). The activity change, negative = inhibition in [2] was -3.49%; in experiment [3], 7.15%. The activity, negative = inhibition in experiment [4] was -3.34%. Also, the Potency result in [7], in [8] and in experiment [12] was “inactive” each time. The outcome in experiment [13] was inactive.
For the compound `CN(C)C(=O)c1ccc(-c2cncnc2N(C)Cc2ccco2)cc1`, the Potency in experiment [1] was over 11.4 µM; in [5], over 46 µM; in experiment [6], over 46 µM. Besides, the figures for the activity change, negative = inhibition in experiment [2] and in experiment [3] were -9.99% and -12.8%, respectively. Besides, the activity, negative = inhibition in experiment [4] was 3.83%. Further, the Potency result in [7], in experiment [8], in [9], in [10], in experiment [11] and in experiment [12] was “inactive” each time. The outcome in experiment [13] was inactive.
As to `COc1ccc(-c2nc3cnc(N(C)C)nc3n(C)c2=O)cc1`, the figures for the Potency in experiment [1], in experiment [5] and in experiment [6] were over 11.4 µM, over 9.22 µM and over 46 µM, respectively. The activity change, negative = inhibition was 11% in experiment [2] and 6.21% in experiment [3]. Also, in experiment [4], the activity, negative = inhibition is 10.4%. Also, the Potency result in [7], in experiment [8], in [9], in [10], in experiment [11] and in experiment [12] was “inactive” in each case. Besides, the outcome in [13] was inactive.
Take `c1cn(-c2cc(-c3ccc4c(c3)OCO4)ncn2)cn1`: the Potency was over 11.4 µM in [1]; over 46 µM in experiment [5]; over 46 µM in [6]; 3.16 µM (active) in experiment [9]; 2.82 µM (active) in experiment [10]; 2 µM (active) in [11]. Also, the Potency in experiment [12] is 17.8 µM (active). Further, the activity change, negative = inhibition in [2] was 13.6%; in experiment [3], 13.4%. The activity, negative = inhibition in [4] was 6.1%. Besides, the Potency entry in [7] and in [8] was “inactive” throughout. Also, the result in experiment [13] was inactive.
